Shown are actives, neighbours in structure and some others; about 10% of the full set was active somewhere.
BAZ2B inh: qHTS Assay for Inhibitors of BAZ2B | Bromodomain adjacent to zinc finger domain protein 2B (Homo sapiens), Q9UIF8 | AlphaScreen BAZ2B-H3K14Ac peptide displacement | Potency, µM (series often up to 114 µM), for inactives: at the top dose activity change, negative = inhibition, hits mostly inhibitors | hit rate 4.4% among 360,000 | AID 504333, 2011; note: % is set by controls: 0 for no effect and ±100 for the full control effect; nearly all actives have a fitted effect of over 60% in size
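Complex of BAZ2B and biotin-H3K14Ac (50 nM apiece) forms over 30 min at RT, then faces library compounds up to 110 uM for another 30 min; AlphaScreen beads added, 20 min dark incubation, luminescence read.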
G9a inh: qHTS Assay for Inhibitors of Histone Lysine Methyltransferase G9a; hit rate 8.8% among 350,000; Histone-lysine N-methyltransferase EHMT2 (Homo sapiens), Q96KQ7; Potency, µM (titrated, usually from 102 µM), for inactives: top-dose activity, negative = inhibition, hits mostly inhibitors; G9a H3K9 monomethylation, AlphaScreen, 2 h; note: % is set by controls: 0 for no effect and ±100 for the full control effect; nearly all actives have a fitted effect of over 75% in size
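Step 1: enzyme (final 20 nM) with compound, 15 min RT. Step 2: substrate peptide 500 nM and SAM 20 uM, 2 h RT. Step 3: anti-H3K9me1 antibody and AlphaScreen beads, 10 min, then plate read.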
GLS inh: qHTS for Inhibitors of Glutaminase (GLS) | Potency, µM (series often up to 45.5 µM), inactives show at the highest dose activity change, negative = inhibition, most hits filed as inhibitors | hit rate 0.21% among 410,000 | AID 624170, 2012 | GLS enzymatic activity, qHTS titration; note: % is set by controls: 0 for no effect and ±100 for the full control effect
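hKGA in 45 mM KH2PO4 pH 8.2, 0.02% Tween-20 with pin-transferred compounds; 1 mM L-glutamine (stock) plus glutamate oxidase/HRP/Amplex Red coupling added. Fluorescence read initially and after 30 min at RT.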
JMJD2A Tudor: qHTS Assay for Inhibitors of JMJD2A-Tudor Domain; Lysine-specific demethylase 4A (Homo sapiens), O75164; AlphaScreen JMJD2A-Tudor / H3K4me3 peptide binding; Potency, µM (doses to about 114 µM), for the others: top-dose activity change, negative = inhibition, usual class: inhibitors; hit rate 4.4% among 390,000; note: % is set by controls: 0 for no effect and ±100 for the full control effect; nearly all actives have a fitted effect of over 50% in size
Target sequence (O75164 whole entry, looked up, the tested form may be a part): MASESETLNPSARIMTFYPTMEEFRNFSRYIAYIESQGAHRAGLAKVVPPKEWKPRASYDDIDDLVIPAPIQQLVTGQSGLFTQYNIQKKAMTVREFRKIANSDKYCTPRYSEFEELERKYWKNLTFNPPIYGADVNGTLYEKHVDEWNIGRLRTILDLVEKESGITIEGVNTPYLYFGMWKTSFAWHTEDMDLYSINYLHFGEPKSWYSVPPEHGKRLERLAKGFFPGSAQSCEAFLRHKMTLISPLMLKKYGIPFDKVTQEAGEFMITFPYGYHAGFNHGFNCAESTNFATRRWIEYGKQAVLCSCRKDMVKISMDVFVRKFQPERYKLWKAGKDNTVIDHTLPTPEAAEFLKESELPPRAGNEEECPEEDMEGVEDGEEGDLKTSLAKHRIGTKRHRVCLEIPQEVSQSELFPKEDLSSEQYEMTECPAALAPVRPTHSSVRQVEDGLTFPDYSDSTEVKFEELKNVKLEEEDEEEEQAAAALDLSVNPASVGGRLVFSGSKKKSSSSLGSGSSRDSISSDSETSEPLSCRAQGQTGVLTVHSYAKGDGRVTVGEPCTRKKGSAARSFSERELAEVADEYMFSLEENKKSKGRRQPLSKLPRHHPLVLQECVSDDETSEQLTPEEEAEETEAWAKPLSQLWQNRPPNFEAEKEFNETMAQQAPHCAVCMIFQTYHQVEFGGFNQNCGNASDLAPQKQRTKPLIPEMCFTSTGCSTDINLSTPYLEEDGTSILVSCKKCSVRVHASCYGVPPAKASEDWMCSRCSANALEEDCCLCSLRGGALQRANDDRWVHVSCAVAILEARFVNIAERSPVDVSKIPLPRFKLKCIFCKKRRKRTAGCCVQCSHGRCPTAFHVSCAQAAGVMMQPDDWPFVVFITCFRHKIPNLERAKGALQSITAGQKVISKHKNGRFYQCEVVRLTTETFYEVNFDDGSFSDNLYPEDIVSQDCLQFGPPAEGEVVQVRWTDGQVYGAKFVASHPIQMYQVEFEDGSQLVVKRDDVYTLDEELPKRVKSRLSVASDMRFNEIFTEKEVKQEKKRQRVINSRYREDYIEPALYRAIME
HP1b chromo inh: HTS for Inhibitors of HP1-beta Chromodomain Interactions with Methylated Histone Tails; Potency, µM (top dose mostly 114 µM), for inactives: top-dose activity change, negative = inhibition, actives largely listed as inhibitors; Chromobox protein homolog 1 (Homo sapiens), P83916; AID 540317, 2011; hit rate 0.56% among 390,000; AlphaScreen HP1-beta / biotin-H3K9me3 peptide binding; note: nearly all actives have a fitted effect of over 70% in size
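AlphaScreen: HP1-beta (50 nM) preformed 30 min with biotin-H3(1-18)K9me3 peptide (50 nM) in PBS pH 7.4, 0.01% Tween-20. Compound added for 30 min at RT, then streptavidin donor/nickel chelate acceptor beads (10 ug/mL) for 30 min.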
Numbers without * were called inactive; ? = inconclusive; / = no result given; ! = repeats disagree; [ ] = remark or other dose. Calls come from the whole dose curve; as a rule, active = well fitted curve in the direction sought with a large enough effect; inconclusive = small, poorly fitted or top-dose-only effect, or another doubt; inactive = no such curve, though single readings can be large; an effect the other way counts as inactive or inconclusive. Potency is the fitted concentration of half-maximal effect.

SMILES	BAZ2B inh	G9a inh	GLS inh	JMJD2A Tudor	HP1b chromo inh
CCOC(=O)c1c(C)n(CC(O)c2ccccc2)c2ccc(O)cc12 (stereo unspecified)	?	56.2µM*	15.3%	-25.2%	17.4%
CC(C)C(=O)NC(c1ccc([N+](=O)[O-])cc1)c1c(O)ccc2ccccc12 (stereo unspecified)	-6.9%	?	-4.6%	-33.8%	5.4%
O=C(O)c1ccccc1-c1nc2ccccc2[nH]1	-27.9%	44.7µM*	0.0%	?	13.5%
COc1ccc(C(=O)NNC(=O)CSc2nc3c([nH]2)c(=O)n(C)c(=O)n3C)cc1	-13.7%	22.4µM*	26.1%	1.4%	37.4%
CC(=O)c1cc(-c2ccc(F)cc2)n(CC(=O)NCc2ccc(C)cc2)c1C	6.4%	6.2%[59 µM]	-2.1%	-3.5%	13.4%
O=C(NCCNC(=O)c1ccccc1Cl)c1ccco1	15.9%	50.1µM*	-5.1%	79.4µM*	-2.7%
COc1cccc(N2CC(C(=O)Nc3nnc(SCC(=O)NCc4ccco4)s3)CC2=O)c1 (stereo unspecified)	?	/	3.8%	?	13.6%
O=C(O)CCCN1C(=O)/C(=C\C(Cl)=C\c2ccccc2)SC1=S	50.1µM*	14.1µM*	-2.5%	50.1µM*	?
COCCNc1oc(Cc2cccc3ccccc23)nc1C#N	?	79.4µM*	-3.5%	-26.5%	-12.6%
CCc1ccc(OCC(=O)N/N=C2\CC(=O)c3ccccc32)cc1	-28.7%	12.6µM*	/	/	/
Cc1ccc(-n2nc(C)c3c(C)c(CCC(=O)Nc4ccc(CN5CCCC5)cc4)c(C)nc32)cc1	-26.1%	50.1µM*	9.6%	?	3.4%
COc1ccc(NC(=O)c2ccc3[nH]c(C)cc(=O)c3c2)cc1	-8.3%	-33.0%[59 µM]	-4.1%	-9.6%	35.9%
COc1ccc(S(=O)(=O)NCC(c2ccco2)S(=O)(=O)c2ccc(C)cc2)cc1C (stereo unspecified)	-22.5%	2.5%[59 µM]	4.9%	-24.0%	12.8%
CCc1nc2ccc(C(=O)N(CC)CCN(C)C)cn2c1N(C)C(=O)c1cccc(OC)c1	/	/	2.0%	/	/
COc1cc(/C=C2\C(=N)N3N=C(S(C)(=O)=O)SC3=NC2=O)ccc1OCCOc1ccccc1C	56.2µM*	25.1µM*	70.6%	?	?
S=C(NCCc1ccccc1)N1CCc2ccccc2C1	-15.1%	25.4%	-9.1%	29.2%	68.5%
Cc1ccc(/C=c2\sc3nc(-c4cccs4)nn3c2=O)o1	-32.5%	17.8µM*	-2.3%	?	0.3%
CCc1ccccc1NC(=O)CNC(=O)CCc1nc2sc3c(c2c(=O)[nH]1)CCCC3	50.1µM*	?	1.3%	?	-4.4%
CCS(=O)(=O)C1=NN2C(=N)/C(=C\c3ccc(OC(=O)c4ccco4)c(Br)c3)C(=O)N=C2S1	50.1µM*	-17.5%[59 µM]	/	/	/
Cc1ccc(-c2nc(S(=O)(=O)c3ccc(C)cc3)c(SCC(=O)NCC3CCCO3)o2)cc1 (stereo unspecified)	-1.9%	44.7µM*	2.7%	-3.6%	18.7%
Cc1c(N=C/C=C2\N(C)c3ccccc3C2(C)C)c(=O)n(-c2ccccc2)n1C	2.3%	10.3%	52.1%	-22.5%	-7.1%
CCN(CC)c1ccc(/C=N/N2CCN(Cc3cccc4ccccc34)CC2)c(O)c1	?	2.8%[2.33 µM]	28.3%	7.08µM*	?
Cc1nc2c(nnn2Cc2ccccc2)c(=O)[nH]1	/	?	?	8.91µM*	?
N#CCC(=O)Nc1ccc(C(=O)NCC(c2ccco2)N2CCCCC2)cc1 (stereo unspecified)	?	-2.8%[59 µM]	2.1%	-18.9%	1.8%
Cc1ccn2c(Nc3ccccc3C)c(-c3ccc(N4CCOCC4)cc3)nc2c1	?	10µM*	-6.7%	44.7µM*	-7.7%
CCOC(=O)C1=C(N)Oc2cc(O)ccc2C1c1ccccc1 (stereo unspecified)	11.2%	3.4%[0.501 µM]	4.5%	-32.8%	-0.3%
O=C(CN1CCCc2ccccc21)NC(=O)NCc1ccccc1	1.5%	-5.3%[12.7 µM]	2.5%	-12.7%	20.8%
CC(=O)Nc1ccc(NC(=O)C(C)Sc2n[nH]c(-c3ccc(C)cc3)n2)cc1 (stereo unspecified)	10.1%	39.8µM*	2.7%	-24.1%	-2.7%
